Consider eight compounds from PubChem BioAssay (NCI).

About 83,000 compounds went through this panel and 20% of them were active in at least one assay; those are over-represented in the sample as a whole.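 Each cell line was grown in a 96-well plate and treated with one concentration of compound for 48 hours. Values below 10 were considered active.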 Unmarked numbers belong to inactive results. Active and inactive are the calls of the source.

Assay in all cases: NCI-60 one-dose screen, 48 h (100 = growth as untreated, 0 = no growth, -100 = all killed)
Settings in all cases: 10 µM unless noted

For assay [1], the system named is NCI-H23 lung.
The subject of assay [2] is NCI-H226 lung.
The subject of assay [3] is NCI-H322M lung.
The test system of assay [4] is HOP-62 NSCLC.
Assay [5] relates to NCI-H460 lung.
Assay [6] has as its system HOP-92 NSCLC.
In assay [7] the test system is NCI-H522 lung.
Assay [8] relates to A549/ATCC NSCLC.
Assay [9] deals with 786-0 renal.
In assay [10] the test system is COLO 205 colon.
Assay [11] deals with DU-145 prostate.
In assay [12] the test system is K-562 leukemia.
In assay [13] the test system is MALME-3M melanoma.
Assay [14] concerns MDA-MB-231 breast.
Assay [15] relates to SF-268 CNS.
Assay [16] concerns SF-295 CNS.
The subject of assay [17] is SF-539 CNS.
Assay [18] has as its system UACC-257 melanoma.
The test system of assay [19] is M14 melanoma.
In assay [20] the test system is RXF 393 renal.

In the case of `CN1C(=O)C23CC4(C56CC78SSC(CO)(C(=O)N7C5Nc5ccccc56)N(C)C8=O)c5ccccc5NC4N2C(=O)C1(CO)SS3` (stereo not given), the growth in [1] was -72.9% (active); in [2] it was -100% (active); in [3], -94.5% (active); in [4], -86.4% (active); in assay [5], -89.4% (active); in assay [6], -99% (active). In addition, the growth in [7] was -85.9% (active); in assay [8], -88.5% (active); in assay [9], -97.4% (active); in assay [10], -87.8% (active); in assay [11], -100% (active); in assay [12], -30.3% (active). The growth in [13] is -76.7% (active); in assay [14] it was -94.1% (active); in assay [15] it was -97.8% (active); in [16] it was -93.8% (active); in [17] it was -86.4% (active); in assay [18], -94.9% (active). Moreover, in assay [19], the growth was -83.3% (active).
Consider `CC(=O)/C=C/c1ccc2c(c1)OCO2`, for which the growth in assay [1] was 95.4%; in [2], 95.2%; in assay [3], 104%; in [4], 102%; in [5] it was 107%; in assay [6], 89%. The growth in [7] is 84.7%; in assay [8] it was 95.2%; in assay [9], 99%; in assay [10], 107%; in assay [11] it was 104%; in [12] it was 106%. Moreover, the growth was 92% in assay [13]; 95.1% in [14]; 106% in assay [15]; 94.1% in assay [16]; 102% in [17]; 91.7% in assay [18].
As to `CCCCCC1(CCBr)C(=O)NC(=O)NC1=O`, the growth in assay [1] is 109%; in assay [2] it was 104%; in assay [3] it was 118%; in assay [4] it was 107%; in assay [5], 108%; in assay [6], 85.1%. Further, the growth was 100% in assay [7]; 98.3% in assay [8]; 95.9% in assay [9]; 110% in assay [10]; 109% in assay [11]; 94.1% in assay [12]. In addition, the growth in assay [13] is 108%; in assay [14], 107%; in assay [20], 107%; in assay [17], 96.6%; in assay [18], 91%; in [19], 112%.
Regarding `O=C(Nc1ccc(Cl)cc1)Nc1nccs1`, the growth was 50.5% in assay [1]; 69.9% in [2]; 40.6% in [3]; 31.7% in assay [4]; 21% in assay [5]; 38.6% in [6]. Moreover, the growth was -32.3% (active) in assay [7]; 38.6% in assay [8]; 56.8% in assay [9]; 3.09% (active) in [10]; 17.7% in assay [11]; 15.1% in assay [12]. For the same compound, the growth is 45.2% in assay [13]; 46.5% in [14]; 2.93% (active) in [20]; 48.8% in assay [15]; 10.8% in assay [17]; 44.3% in assay [18]. Moreover, the growth in assay [19] is 18.1%.
For the compound `O=C1OCC2=C1C(c1ccccc1)c1cc3c(cc1N2)OCO3` (stereo not given), the growth in assay [1] is 16.1%; in assay [2] it was -9.94% (active); in assay [3], 46.9%; in [4], 15%; in assay [5], 5.45% (active); in assay [6], 30.8%. The growth is -40.3% (active) in [7]; 12.6% in [8]; 15.9% in assay [9]; -65.7% (active) in assay [10]; -36.2% (active) in assay [11]; 14.5% in [12]. For the same compound, the growth in assay [13] is 58%; in [14] it was -1.65% (active); in assay [15] it was 10.4%; in assay [16], 6.68% (active); in assay [17], 4.21% (active); in assay [18] it was 35.2%. Also, in [19], the growth is 10%.
For `CCOC(=O)C(Cc1ccc(N(CCCl)CCCl)cc1)NC(=O)C(CC(C)C)NC(C)=O` (stereo not given), the growth in assay [1] is 17.1%; in assay [2] it was 50%; in assay [3], 97.1%; in assay [4], 41%; in assay [5] it was 1.65% (active); in assay [6], 24.6%. Further, the growth in assay [7] was -73.1% (active); in assay [8] it was 49.4%; in [9], 9.46% (active); in assay [10] it was -29.3% (active); in assay [11] it was 14.3%; in assay [12] it was 12.6%. Further, the growth in [13] was -33% (active); in assay [14], 51.6%; in [20], -15.5% (active); in assay [15] it was 5.5% (active); in [17] it was 13.2%; in [18], 24.2%. For the same compound, the growth in [19] is -4.57% (active).
As for `COC1=CC(=O)O[C@@H](/C=C/c2ccc3c(c2)OCO3)C1`, the growth in [1] is 117%; in assay [2], 92.8%; in [3] it was 97.5%; in assay [4] it was 112%; in assay [5] it was 118%; in [6] it was 60.9%. Also, the growth is 98.3% in assay [7]; 97% in assay [8]; 112% in assay [9]; 125% in assay [10]; 141% in assay [11]; 93.9% in [12]. Moreover, the growth in [13] is 119%; in assay [14], 107%; in assay [15], 111%; in assay [16], 122%; in assay [17], 107%; in assay [18], 120%. The growth in [19] was 109%.
`ClCCN(CCCl)c1ccc(/C=N/Nc2ncnc3nc[nH]c23)cc1`: the growth in assay [1] was 68.8%; in [2], 79%; in [3] it was 97.7%; in assay [4], 82%; in assay [5], 39.1%; in assay [6], 81.3%. Moreover, the growth in [7] was 61%; in [8], 87.7%; in [9] it was 80.2%; in assay [10], 90.5%; in assay [11] it was 62.8%; in assay [12], 61.2%. Besides, the growth is 106% in [13]; 96.2% in assay [14]; 58.9% in assay [15]; 57.8% in [16]; 72.7% in assay [17]; 106% in assay [18]. The growth in [19] was 76.7%.
